The record followed here is PubChem BioAssay AID1558 (National Center for Advancing Translational Sciences (NCATS), 2009).

This experiment has as its target Microtubule-associated protein tau (Homo sapiens) (UniProt P10636). The experiment is described as follows: Confirmation Concentration-Response Assay for Inhibitors of Tau Fibril Formation, Thioflavin T Binding. Particulars: recombinant tau K18 P301L (four-repeat tau fragment) heparin fibrillization, ThT fluorescence. The text has this: NIH Molecular Libraries Probe Production Network [MLPCN] NIH Chemical Genomics Center [NCGC] MLPCN Grant: X01 MH083262-01 Assay Provider: Carlo Ballatore, University of Pennsylvania NCGC Assay Overview: The microtubule-associated protein tau is an abundant protein in the axons of neurons that stabilizes microtubules. With its ability to modulate microtubule dynamics, tau contributes directly or indirectly, to key structural and regulatory cellular functions. Particularly important is the influence tau exerts on axonal transport, which allows signaling molecules, trophic factors and other essential cellular constituents to travel along the axons. Under pathological conditions, tau becomes sequestered into insoluble aggregates called neurofibrillary tangles. […] This assay monitors tau fibrillization by Thioflavin T (ThT) fluorescence. […]
For screening, 2 uL/well human K18 P301L (15 uM unlabeled and 0.24 uM Alexa 594-labeled tau, final concentrations) in reagent buffer (100 mM sodium acetate pH 7) was dispensed into black solid 1536-well plates (Grenier) using a solenoid-based dispenser. […] After a 1 hr ambient incubation, the plates were read by an Envision (Perkin Elmer) to monitor ThT fluorescence (450/8 nm excitation and 510/23 nm emission). […]

Results filed as inconclusive are left out. Activity calls are given as the source filed them. Calls follow the shape of the dose curve; as a rule, active = well fitted inhibition curve with a large enough effect; inconclusive = small, poorly fitted or top-dose-only effect; inactive = flat fitted curve, though single readings scatter.

Chain of Microtubule-associated protein tau (Homo sapiens) (P10636 561-689 P618L limits assumed): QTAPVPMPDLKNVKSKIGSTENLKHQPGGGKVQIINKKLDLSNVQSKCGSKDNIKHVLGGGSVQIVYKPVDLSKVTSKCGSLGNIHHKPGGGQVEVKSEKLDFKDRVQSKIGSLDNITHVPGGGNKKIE

For the molecule `CC(N)[C@H](O)c1ccc(O)c(O)c1` (stereo partly specified), the Potency was 7.94 µM (active).
